“And” between values parts separate entries of the source, which are not always exact repeats. Equal entries are not always repeated. Records with an inconclusive call do not appear. Where a call stands in place of a potency, no number is given. The source holds several records for some structures; these can differ, active in one and inactive in another. The source made the active and inactive calls. Unless noted, the call rests on the fitted dose curve; in most records, active means well fitted curve in the direction sought with a large enough effect in the repeat runs; inconclusive means weak or mixed curves; inactive means no such curve, though single readings can be large; an effect the other way counts as inactive or inconclusive.
Tests used:
[1] = qHTS assay to identify small molecule antagonists of the androgen receptor (AR) signaling pathway using the MDA cell line in the presence of 0.5 nM R1881 - cell viability counter screen (AID 1259242); further: nearly all actives have a fitted effect of over 45% in size; further: potency means the concentration at half of the fitted maximal effect
In short: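 Cytotoxicity toward MDA-kb2 cells is measured by CellTiter-Fluor live-cell protease fluorescence after 16 hr compound exposure at 37C in the presence of 0.5 nM R1881 stimulator.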

[2] = qHTS assay to identify small molecule HDAC inhibitors (AID 1259364); further: top concentration of the series differs between compounds; nearly all actives have a fitted effect of over 45% in size
In short: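 Homogeneous cell-based luminescent assay of endogenous class I/II HDAC activity; HCT-116 cells, 2 h compound exposure, 30 min HDAC-Glo development at RT.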

[3] = qHTS assay to identify small molecule agonists of the sonic hedgehog signaling (Shh) pathway - cell viability counter screen (AID 1259366); further: nearly all actives have a fitted effect of over 50% in size
In short: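 NIH/3T3-derived 3T3 Gli1-Luc cells (stable Gli1-responsive firefly luciferase reporter) were seeded, rested 4 hr at 37 C/5% CO2, then exposed to compounds in DMSO for 24 hr; viability was read by CellTiter-Fluor fluorescence in the same wells.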

[4] = qHTS assay to identify small molecule antagonists of the sonic hedgehog signaling (Shh) pathway - cell viability counter screen (AID 1259367); further: nearly all actives have a fitted effect of over 55% in size
In short: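 Using CellTiter-Fluor, viability of Gli1-Luc reporter 3T3 cells is read by fluorescence in the wells used for the Shh luciferase assay. Treatment lasts 23 hr with conditioned medium, then reagent 1 hr at 37C.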

[5] = qHTS assay to identify small molecule agonists of the sonic hedgehog signaling (Shh) pathway (AID 1259368; calls by dose curve; further: series mostly up to about 92 µM; nearly all actives have a fitted effect of over 15% in size)
In short: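 Steps: seed 3T3 Gli1-Luc cells, incubate 4 hr at 37 C, pin-transfer compounds in DMSO alongside a positive control, incubate 24 hr, add luciferase detection reagent, wait 30 min at room temperature, read luminescence.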

[6] = qHTS assay to identify small molecule antagonists of the sonic hedgehog signaling (Shh) pathway (AID 1259369; calls by dose curve; further: nearly all actives have a fitted effect of over 45% in size; further: potency means the concentration at half of the fitted maximal effect)
In short: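 Inhibition of Shh signalling is measured as reduced Gli1-response-element firefly luciferase output in an NIH/3T3-derived stable reporter clone stimulated with conditioned medium for 24hr.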

[7] = qHTS assay to identify small molecule agonists of the androgen receptor (AR) signaling pathway in the presence of an antagonist - cell viability counter screen (AID 1259379); further: nearly all actives have a fitted effect of over 25% in size; further: potency means the concentration at half of the fitted maximal effect;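 on activity change, negative = cytotoxicity: MDA-kb2 human breast cancer cells carrying an MMTV luciferase reporter; series mostly up to about 92 µM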
In short: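 Fluorescence from CellTiter-Fluor, added after 15 hr and read 1 hr later, gave cell viability. Cells were MDA-kb2 exposed to compounds (15 concentrations) in the presence of 3.0uM nilutamide at 37C, 0% CO2.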

[8] = qHTS assay to identify small molecule agonists of the estrogen receptor beta (ER-beta) signaling pathway - cell viability counter screen (AID 1259380); further: nearly all actives have a fitted effect of over 30% in size; further: potency means the concentration at half of the fitted maximal effect
In short: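 Same-well viability counter screen. Cells: ER-beta-UAS-bla HEK293T, plated 6 hr before compound, in 2% charcoal-stripped FBS. Compound exposure 16 hr, 37C; viability by CellTiter-Glo luminescence after 30 min at room temperature.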

[9] = qHTS assay to identify small molecule agonists or antagonists of the thyroid stimulating hormone receptor (TSHR) signaling pathway - wild type cell line counter screen (AID 1259384; calls by dose curve)
In short: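 Counter screen in untransfected Hek293: compounds (15-point titration, triplicate) plus phosphodiesterase inhibitor Ro20-1724 added after 18 h plating; 30 min RT. Intracellular cAMP via competitive d2/cryptate immunoassay, 1 h incubation.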

[10] = target: Thyrotropin receptor (Homo sapiens) (UniProt P16473); assay: qHTS assay to identify small molecule antagonists of the thyroid stimulating hormone receptor (TSHR) signaling pathway (AID 1259385; calls by dose curve; further: nearly all actives have a fitted effect of over 20% in size; further: potency means the concentration at half of the fitted maximal effect)
In short: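 Antagonist mode: compound-treated TSHR-expressing HEK293 cells were stimulated with 1.5 ng/mL TSH (final) in presence of Ro20-1724 for 30 min at RT. HTRF cAMP detection after 1 h; each compound tested at 15 concentrations, triplicate.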

[11] = qHTS assay to identify small molecule agonists of the estrogen receptor alpha (ER-alpha) signaling pathway in the presence of an antagonist - cell viability counter screen (AID 1259386);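 further: cells exposed to compounds for 22 h at 37 °C before the viability read; nearly all actives have a fitted effect of over 30% in size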; further: potency means the concentration at half of the fitted maximal effect; on activity change, negative = cytotoxicity: series mostly up to about 92 µM
In short: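 Cells are starved of estrogens for 5 days in charcoal-stripped serum, seeded for 24hr and co-treated with ICI-182,780 (10.0nM final) and test compounds. After 22hr at 37C, viability is read as CellTiter-Fluor fluorescence.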

[12] = qHTS assay to identify small molecule phospholipidosis (PLD) inducers (AID 1259344; active means well fitted curve in the direction sought with a large enough effect; an effect the other way counts as inactive or inconclusive; further: potency means the concentration at half of the fitted maximal effect)
In short: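 Fluorescent phospholipid staining (LipidTOX Red) measured by automated microscopy in fixed HepG2 cells after 24 h treatment; nuclei counterstained with Hoechst 33342; amiodarone as reference inducer.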

[13] = qHTS assay to identify small molecule antagonists of the estrogen receptor beta (ER-beta) signaling pathway - cell viability counter screen (AID 1259382); further: nearly all actives have a fitted effect of over 55% in size; further: potency means the concentration at half of the fitted maximal effect; on activity change, negative = cytotoxicity: series mostly up to about 92 µM
In short: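 Following a 6 hr plating period, HEK293T cells carrying a UAS-driven beta-lactamase reporter under ER-beta control received compounds and 1nM E2 (final). After 16 hr at 37C and 2 hr substrate loading, CellTiter-Glo luminescence indicated viability.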

[14] = qHTS assay to identify small molecule HDAC inhibitors - cell viability counter screen (AID 1259365); further: series mostly up to about 92 µM; nearly all actives have a fitted effect of over 50% in size
In short: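 Wild-type HCT-116 cells were seeded at 1,500 per well, incubated overnight at 37 C, then exposed to compounds in DMSO for 2hr. Viability was read by CellTiter-Glo luminescence after 30min at room temperature.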

[15] = target: Estrogen receptor (Homo sapiens) (UniProt P03372); assay: qHTS assay to identify small molecule agonists of the estrogen receptor alpha (ER-alpha) signaling pathway in the presence of an antagonist (AID 1259383; calls by dose curve; further: top concentration of the series differs between compounds; nearly all actives have a fitted effect of over 15% in size)
In short: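 Cells are hormone-deprived for 5 days (charcoal-stripped FBS, no phenol red), plated for 24hr, spiked with 10.0nM ICI-182,780, then dosed at 15 concentrations. After 22hr at 37C, ONE-Glo luminescence reports ERE-luciferase activity.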

[16] = target: Estrogen receptor beta (Homo sapiens) (UniProt Q92731); assay: qHTS assay to identify small molecule agonists of the estrogen receptor beta (ER-beta) signaling pathway (AID 1259377; active means well fitted activation curve with a large enough effect in the signal ratio in the repeat runs, not every such curve was filed as active; the % refers to the signal ratio)
In short: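 ER-beta-UAS-bla HEK293T (GripTite) cells carrying a UAS-driven beta-lactamase reporter, in medium with 2% charcoal-stripped FBS, were exposed to compounds for 16 hr at 37C; LiveBLAzer B/G FRET substrate was then added and fluorescence read after 2 hours at room temperature.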

[17] = target: Estrogen receptor beta (Homo sapiens) (UniProt Q92731); assay: qHTS assay to identify small molecule antagonists of the estrogen receptor beta (ER-beta) signaling pathway (AID 1259378; active means well fitted inhibition curve with a large enough effect in the signal ratio in the repeat runs, not every such curve was filed as active; the % refers to the signal ratio)
In short: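 Antagonist mode: compounds added to beta-lactamase reporter HEK293T ER-beta-UAS cells stimulated with E2 (1nM final), 16 hr at 37C. LiveBLAzer B/G FRET substrate, 2 hours room temperature, fluorescence read-out.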

Sequence of Thyrotropin receptor (Homo sapiens) (P16473 whole entry, looked up): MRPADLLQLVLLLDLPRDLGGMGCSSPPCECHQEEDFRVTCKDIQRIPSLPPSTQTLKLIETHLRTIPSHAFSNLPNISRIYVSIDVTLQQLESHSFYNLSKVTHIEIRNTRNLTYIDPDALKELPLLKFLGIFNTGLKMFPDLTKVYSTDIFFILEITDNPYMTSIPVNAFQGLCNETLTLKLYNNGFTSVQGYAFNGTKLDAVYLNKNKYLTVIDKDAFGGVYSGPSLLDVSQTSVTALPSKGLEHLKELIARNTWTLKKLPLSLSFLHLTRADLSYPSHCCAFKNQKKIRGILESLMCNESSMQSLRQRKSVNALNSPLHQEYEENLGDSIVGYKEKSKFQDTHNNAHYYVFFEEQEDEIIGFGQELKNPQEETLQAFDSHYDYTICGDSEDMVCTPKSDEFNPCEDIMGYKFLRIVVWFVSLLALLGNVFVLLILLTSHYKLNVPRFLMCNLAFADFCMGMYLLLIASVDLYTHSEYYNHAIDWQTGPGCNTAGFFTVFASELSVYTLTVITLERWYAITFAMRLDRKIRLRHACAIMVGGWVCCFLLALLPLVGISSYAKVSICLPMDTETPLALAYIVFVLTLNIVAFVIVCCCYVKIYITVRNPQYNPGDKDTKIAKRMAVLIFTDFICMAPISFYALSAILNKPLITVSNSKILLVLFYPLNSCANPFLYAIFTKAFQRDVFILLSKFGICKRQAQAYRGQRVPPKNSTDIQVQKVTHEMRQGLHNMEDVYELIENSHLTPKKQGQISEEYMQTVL
Sequence of Estrogen receptor beta (Homo sapiens) (Q92731 whole entry, looked up): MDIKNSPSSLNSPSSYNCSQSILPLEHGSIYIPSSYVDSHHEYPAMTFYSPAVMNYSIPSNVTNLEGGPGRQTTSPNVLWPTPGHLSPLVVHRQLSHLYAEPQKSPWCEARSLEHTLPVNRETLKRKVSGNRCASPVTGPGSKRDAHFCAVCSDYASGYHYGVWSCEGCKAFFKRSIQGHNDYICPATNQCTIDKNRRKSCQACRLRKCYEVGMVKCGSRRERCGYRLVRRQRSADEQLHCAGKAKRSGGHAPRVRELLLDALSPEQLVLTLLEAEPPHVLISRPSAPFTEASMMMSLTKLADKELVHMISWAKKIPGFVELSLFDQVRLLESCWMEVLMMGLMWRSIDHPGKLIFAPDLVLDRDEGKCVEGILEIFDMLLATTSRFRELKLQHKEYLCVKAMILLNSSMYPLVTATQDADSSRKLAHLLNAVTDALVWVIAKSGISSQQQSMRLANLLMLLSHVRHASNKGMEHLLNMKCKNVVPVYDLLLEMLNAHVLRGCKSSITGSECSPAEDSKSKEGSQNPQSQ
Sequence of Estrogen receptor (Homo sapiens) (P03372 whole entry, looked up): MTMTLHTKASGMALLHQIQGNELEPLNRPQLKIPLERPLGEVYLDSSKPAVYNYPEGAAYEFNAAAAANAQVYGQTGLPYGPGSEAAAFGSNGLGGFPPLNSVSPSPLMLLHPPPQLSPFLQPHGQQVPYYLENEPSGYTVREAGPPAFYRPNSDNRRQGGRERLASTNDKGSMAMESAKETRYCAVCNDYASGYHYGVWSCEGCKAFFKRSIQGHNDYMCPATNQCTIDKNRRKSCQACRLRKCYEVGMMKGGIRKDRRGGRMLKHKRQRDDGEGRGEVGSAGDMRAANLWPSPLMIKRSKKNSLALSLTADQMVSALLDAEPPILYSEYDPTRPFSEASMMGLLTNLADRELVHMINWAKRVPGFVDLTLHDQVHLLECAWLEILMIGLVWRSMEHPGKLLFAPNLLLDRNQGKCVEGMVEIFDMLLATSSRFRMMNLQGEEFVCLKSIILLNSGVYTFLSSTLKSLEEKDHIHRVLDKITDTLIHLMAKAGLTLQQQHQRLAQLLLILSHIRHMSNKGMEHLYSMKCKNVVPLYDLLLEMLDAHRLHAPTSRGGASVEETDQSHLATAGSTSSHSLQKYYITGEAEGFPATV

Compound | Potency [1] | Potency [2] | Potency [3] | Potency [4] | outcome [5] | Potency [6] | Potency [7] | Potency [8] | Potency [9] | Potency [10] | Potency [11] | Potency [12] | Potency [13] | Potency [14] | Potency [15] | Potency [16] | Potency [17] | activity change, negative = cytotoxicity [8]
F[B-](F)(F)F | inactive | inactive | inactive | inactive | inactive | inactive | inactive | inactive and 62 µM (active) | inactive | inactive | inactive | – | – | – | – | – | – | –
O=C1NC(=O)C(c2ccccc2)(c2ccccc2)N1 | inactive | inactive | inactive | – | inactive | inactive | inactive | inactive | inactive | inactive | inactive | inactive | inactive | – | – | – | – | –
Cc1ccc(S(=O)(=O)O)cc1 | inactive | inactive | inactive | – | inactive | inactive | inactive | inactive | – | – | inactive | – | – | inactive | – | – | – | –
O=C1c2c(O)cccc2Cc2cccc(O)c21 | inactive | inactive | inactive | – | inactive | inactive | inactive | inactive | inactive | inactive | inactive | inactive | – | – | – | – | – | –
CN[C@H]1CC[C@@H](c2ccc(Cl)c(Cl)c2)c2ccccc21 | – | inactive | inactive | – | inactive | 18.8 µM (active) | inactive | 29.8 µM (active) | inactive | inactive | inactive | 2.82 µM (active) | – | – | inactive | – | – | –
C/C=C/C=C/C(=O)O | inactive | inactive | inactive | – | inactive | inactive | inactive | – | inactive | inactive | inactive | inactive | inactive | – | – | inactive | inactive | -4.84% [at 8.39 µM] (inactive)
CC(=O)C(=O)O | inactive | inactive | inactive | inactive | inactive | inactive | inactive | inactive | inactive | inactive | inactive | – | – | – | – | – | – | –
CC/C(=C(\c1ccccc1)c1ccc(OCCN(C)C)cc1)c1ccccc1 | 61.1 µM (active) [middle of 4 runs] | inactive | – | – | inactive | 23.7 µM (active) [middle of 4 runs] | 69 µM (active) and 48.9 µM (active) and 48.6 µM (active) | 24.5 µM (active) [middle of 5 runs] | inactive | 61.5 µM (active) and 21.1 µM (active) | inactive and 61.6 µM (active) | 11.2 µM (active) | 27.3 µM (active) and 21.9 µM (active) and 29.8 µM (active) | – | – | – | – | –

From PubChem BioAssay (Tox21)
